These results are taken from ChEMBL document CHEMBL1157539, “Thousands of chemical starting points for antimalarial lead identification” (Nature, 2010).

Common to all, as to type: functional
Assay [1] relates to Plasmodium falciparum. The assay can be described thus: GSK_TCMDC: Inhibition of Plasmodium falciparum 3D7 in whole red blood cells, using parasite LDH activity as an index of growth. Test compounds present at 2uM.
For assay [2], the system named is Plasmodium falciparum. The assay can be described thus: GSK_TCMDC: Inhibition of Plasmodium falciparum Dd2 in whole red blood cells, using parasite LDH activity as an index of growth. Test compounds present at 2uM.
In another assay the test system is HepG2. The assay can be described thus: GSK_TCMDC: Percent inhibition of human HepG2 cell line. Test compounds present at 10uM.

What is called Inhibition is the drop in the measured response relative to a control, in per cent. High values mean strong suppression, low ones little suppression. In the case of `COC(=O)C(=O)c1c(-c2ccccc2)c(-c2ccc(OC)c(OC)c2)c2c3cc(OC)c(OC)cc3ccn12`, the results for the Inhibition in the assay with Plasmodium falciparum [1], in the assay on Plasmodium falciparum [2] and with HepG2 were 97%, 89% and 2%, respectively.
On to `COc1cc2nc(N3CCC(CNC(=O)c4ccc(-c5ccc(C(=O)N(C)C)cc5C)cc4)CC3)nc(N3CCN(C)CC3)c2cc1OC`, for which the Inhibition was found to be 88% in the assay on Plasmodium falciparum [1], 84% with Plasmodium falciparum [2] and 26% with HepG2.
On to `COc1ccccc1N1CCN(C(C(=O)NCc2ccc3c(c2)OCO3)c2ccc(C)cc2)CC1` (stereo not drawn), for which the Inhibition in the assay on Plasmodium falciparum [1] was found to be 85%; in the assay on Plasmodium falciparum [2], 81%; in the assay with HepG2 it was 1%.
The like results for `Cc1nc2nc(N)nc(N)c2c(C)c1Cc1cccc(C(F)(F)F)c1.Cl` were, in that order, 89%, 23% and 65%.
Regarding `COc1ccccc1CNC(=O)CCn1c(=O)[nH]c2ccsc2c1=O`, the Inhibition is given as 85% in the assay on Plasmodium falciparum [1], 75% in the assay on Plasmodium falciparum [2] and 0% in the assay with HepG2.
`O=C(Nc1ccc(Cn2ncc(N3CCCNCC3)c(Cl)c2=O)cc1)Nc1ccc(OCc2ccccc2)cc1.O=C(O)C(F)(F)F`: the Inhibition in the assay with Plasmodium falciparum [1] amounted to 90%; in the assay on Plasmodium falciparum [2] it was 32%; in the assay with HepG2 it was 15%.
Regarding `CCCC(C)Nc1nc(C)cc(N[C@@H](CC(C)C)C(=O)NCCOc2ccccc2)n1.O=C(O)C(F)(F)F` (stereo partly drawn), the Inhibition with Plasmodium falciparum [1] was 93%; with Plasmodium falciparum [2], 28%; in the assay on HepG2, 15%.
Turning to `COc1ccc(CNc2nc(NCc3ccccc3)c3cc(OC)c(OC)cc3n2)cc1OC`, the Inhibition in the assay on Plasmodium falciparum [1] was 100%; in the assay on Plasmodium falciparum [2], 99%; with HepG2, 24%.
The like results for `CN1CCN(Cc2cccc(-c3ccc4c(Nc5ccc(F)cc5Cl)ccnc4c3)c2)CC1` were, in that order, 100%, 100% and 20%.
For `Cc1cc(C2CCN(CCCCNC(=O)c3ccc(NC(=O)c4ccc(Cl)cc4)cc3)CC2)c(C)cc1OCc1ccccn1.Cl`, the Inhibition worked out at 96% with Plasmodium falciparum [1], 65% in the assay on Plasmodium falciparum [2] and 18% with HepG2.
In the case of `Cc1ccc(C(=O)Nc2cccc([N+](=O)[O-])c2)cc1S(=O)(=O)N1CC(C)CC(C)C1` (stereo not drawn), the Inhibition in the assay on Plasmodium falciparum [1] came out at 100%; in the assay on Plasmodium falciparum [2] it was 42%; in the assay on HepG2 it was 24%.
Take `C[C@@H](CC1CCCCC1)OC(=O)N(C)[C@H]1CCN(C#N)C1`: the Inhibition turned out to be 84% in the assay with Plasmodium falciparum [1], 62% in the assay on Plasmodium falciparum [2] and 4% in the assay with HepG2.
On the same counts, the results for `Cc1cccc(OCC(=O)Nc2cccc(NC(=O)COc3cccc(C)c3)n2)c1` are 98%, 30% and 0%.
`Clc1nc(Cl)c2c(ccn2Cc2ccccc2)n1`: the Inhibition turned out to be 100% in the assay on Plasmodium falciparum [1], 61% in the assay on Plasmodium falciparum [2] and 0% with HepG2.
As to `CCOc1ccc(-c2nonc2NC(=O)c2ccc(Cl)cc2)cc1OCC`, the Inhibition was 94% in the assay on Plasmodium falciparum [1], 47% with Plasmodium falciparum [2] and 28% with HepG2.
Regarding `O=C(NCCCCN1CC=C(c2ccc3c(c2OCc2ccccc2)CCCC3)CC1)c1ccc(-c2ccc(C(F)(F)F)cc2)cc1`, the Inhibition in the assay on Plasmodium falciparum [1] amounted to 97%; with Plasmodium falciparum [2] it was 82%; in the assay with HepG2 it was 19%.
With `COc1ccc(N2CCN(CCCCNC(=O)c3ccc(/C=C/c4ccc(Cl)c(Cl)c4)cc3)CC2)c(OC)c1`, the Inhibition in the assay on Plasmodium falciparum [1] is listed as 100%; with Plasmodium falciparum [2], 51%; in the assay on HepG2, 51%.
For `Cc1nnc(Sc2ncnc3scc(-c4ccc(F)cc4)c23)s1`, the Inhibition in the assay on Plasmodium falciparum [1] is 99%; with Plasmodium falciparum [2], 50%; with HepG2, 13%.
On the same counts, the results for `CC(=O)Nc1ccc(OCCN(Cc2ccccc2OC(F)(F)F)c2ccc(C(F)(F)F)c(C#N)c2)c(Cl)c1` are 96%, 96% and 8%.
For `Cc1ccc(-c2cc3nc4c(c(NCCCn5ccnc5)n3n2)CCC4)cc1`, the Inhibition in the assay with Plasmodium falciparum [1] worked out at 94%; in the assay on Plasmodium falciparum [2], 21%; in the assay on HepG2, 22%.
For `O=c1cc(NCCC(CNCc2ccc(Br)o2)NCc2cc(Br)cc(Br)c2)[nH]c2ccccc12` (stereo not drawn), the Inhibition with Plasmodium falciparum [1] turned out to be 98%; in the assay with Plasmodium falciparum [2] it was 90%; in the assay on HepG2, 2%.
For the molecule `FC(F)(F)c1ccc2[nH]ccc(=NN=Cc3ccccc3Cl)c2c1`, the values for the Inhibition in the assay with Plasmodium falciparum [1], in the assay on Plasmodium falciparum [2] and in the assay on HepG2 were 100%, 83% and 0%, respectively.
With `O=C(NCCN1CCOCC1)c1ccc(O)c(-c2cccc(C(F)(F)F)c2)c1`, the Inhibition with Plasmodium falciparum [1] was 95%; with Plasmodium falciparum [2] it was 48%; in the assay on HepG2, 0%.
Take `CN1CCN(CC(=O)Nc2ccc(-c3cccc(-c4nc5cc(C(F)(F)F)ccc5[nH]4)c3)cc2)CC1`: the Inhibition with Plasmodium falciparum [1] amounted to 100%; with Plasmodium falciparum [2], 93%; in the assay with HepG2, 45%.
The like results for `Cc1noc(C)c1-c1ccc2c(Nc3nccc4ccccc34)c(C(N)=O)cnc2c1` were, in that order, 100%, 99% and 100%.
The like results for `COc1ccc(CCn2c(=N)c(C(=O)NCc3cccnc3)cc3c(=O)n4cccc(C)c4nc32)cc1` were, in that order, 92%, 12% and 5%.
For `COc1ccc2nc(C)cc(N/N=C/c3ccccc3[N+](=O)[O-])c2c1`, the Inhibition in the assay with Plasmodium falciparum [1] was 100%; in the assay with Plasmodium falciparum [2] it was 99%; with HepG2, 2%.
Regarding `O=C(O)C(F)(F)F.c1cc(CNCCc2ccncc2)cc(-c2cccc(-c3nc4ccccc4[nH]3)c2)c1`, the figures for the Inhibition in the assay with Plasmodium falciparum [1], with Plasmodium falciparum [2] and in the assay with HepG2 were 100%, 88% and 21%, respectively.
For `CCOc1ccc(C(Cc2ccccc2)NC(=O)c2cccnc2)cc1OCC` (stereo not drawn), the Inhibition amounted to 100% with Plasmodium falciparum [1], 98% in the assay on Plasmodium falciparum [2] and 0% in the assay on HepG2.
Take `O=C(O)C(F)(F)F.O=[N+]([O-])c1ccc(Oc2ccccc2CNCC2CCN(CC3CCCCC3)CC2)cc1`: the Inhibition in the assay on Plasmodium falciparum [1] came to 89%; with Plasmodium falciparum [2] it was 28%; in the assay on HepG2 it was 40%.
`COc1ccccc1Cn1ccnc1SCC(=O)Nc1cccc(C(F)(F)F)c1`: the Inhibition with Plasmodium falciparum [1] was 86%; in the assay with Plasmodium falciparum [2], 73%; in the assay with HepG2 it was 0%.
